We go through 39 targets from the supplement of paper PMC10849652.

Targets with a hit are over-represented here; the source holds about 7,900 in all. About 0.6% of all pairs of compound and target were hits. Unmarked numbers belong to inactive results.

Chain of UniProt O15118 (O15118 whole entry, looked up): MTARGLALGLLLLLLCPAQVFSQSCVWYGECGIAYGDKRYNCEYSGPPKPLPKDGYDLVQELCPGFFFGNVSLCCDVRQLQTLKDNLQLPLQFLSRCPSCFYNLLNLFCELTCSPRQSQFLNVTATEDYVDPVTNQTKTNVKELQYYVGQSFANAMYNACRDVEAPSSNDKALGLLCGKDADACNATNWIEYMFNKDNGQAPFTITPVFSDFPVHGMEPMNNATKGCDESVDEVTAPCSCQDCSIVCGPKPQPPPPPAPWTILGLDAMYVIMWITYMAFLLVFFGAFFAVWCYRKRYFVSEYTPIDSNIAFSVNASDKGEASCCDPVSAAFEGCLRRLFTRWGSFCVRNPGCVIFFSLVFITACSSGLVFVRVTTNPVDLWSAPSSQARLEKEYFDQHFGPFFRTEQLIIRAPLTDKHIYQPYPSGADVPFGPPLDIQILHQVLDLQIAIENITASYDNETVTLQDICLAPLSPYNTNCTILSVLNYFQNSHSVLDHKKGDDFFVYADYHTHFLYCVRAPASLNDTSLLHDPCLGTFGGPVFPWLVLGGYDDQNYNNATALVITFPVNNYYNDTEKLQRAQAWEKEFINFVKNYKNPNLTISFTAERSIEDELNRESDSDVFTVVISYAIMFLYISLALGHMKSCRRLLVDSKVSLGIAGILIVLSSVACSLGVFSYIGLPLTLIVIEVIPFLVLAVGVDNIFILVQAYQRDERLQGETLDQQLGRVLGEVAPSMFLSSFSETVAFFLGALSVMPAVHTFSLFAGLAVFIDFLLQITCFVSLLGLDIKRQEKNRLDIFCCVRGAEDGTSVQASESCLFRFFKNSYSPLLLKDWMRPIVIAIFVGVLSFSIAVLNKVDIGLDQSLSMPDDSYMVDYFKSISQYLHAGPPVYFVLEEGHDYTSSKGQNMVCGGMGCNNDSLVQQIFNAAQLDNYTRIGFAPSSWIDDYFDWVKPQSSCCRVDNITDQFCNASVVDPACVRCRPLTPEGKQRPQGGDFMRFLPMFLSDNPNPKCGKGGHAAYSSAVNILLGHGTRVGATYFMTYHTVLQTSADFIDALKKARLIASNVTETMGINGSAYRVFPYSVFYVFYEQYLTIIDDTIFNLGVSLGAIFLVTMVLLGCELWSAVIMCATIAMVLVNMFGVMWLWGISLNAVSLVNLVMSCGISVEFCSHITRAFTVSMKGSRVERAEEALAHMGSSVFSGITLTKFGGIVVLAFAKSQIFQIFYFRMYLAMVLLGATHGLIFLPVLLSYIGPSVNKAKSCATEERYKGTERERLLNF
Chain of UniProt O43913 (O43913 whole entry, looked up): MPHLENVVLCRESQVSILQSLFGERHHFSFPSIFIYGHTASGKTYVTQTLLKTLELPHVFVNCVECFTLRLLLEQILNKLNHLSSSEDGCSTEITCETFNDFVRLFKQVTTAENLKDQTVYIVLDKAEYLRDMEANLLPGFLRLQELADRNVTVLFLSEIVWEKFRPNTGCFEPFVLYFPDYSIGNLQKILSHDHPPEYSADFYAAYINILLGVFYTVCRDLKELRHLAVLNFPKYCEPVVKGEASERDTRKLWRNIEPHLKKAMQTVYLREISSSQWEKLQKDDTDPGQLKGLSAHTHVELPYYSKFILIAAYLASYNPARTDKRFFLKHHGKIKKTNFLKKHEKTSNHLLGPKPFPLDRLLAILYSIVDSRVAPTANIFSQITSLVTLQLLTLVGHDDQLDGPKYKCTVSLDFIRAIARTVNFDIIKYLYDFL
Chain of UniProt Q8NI08 (Q8NI08 whole entry, looked up): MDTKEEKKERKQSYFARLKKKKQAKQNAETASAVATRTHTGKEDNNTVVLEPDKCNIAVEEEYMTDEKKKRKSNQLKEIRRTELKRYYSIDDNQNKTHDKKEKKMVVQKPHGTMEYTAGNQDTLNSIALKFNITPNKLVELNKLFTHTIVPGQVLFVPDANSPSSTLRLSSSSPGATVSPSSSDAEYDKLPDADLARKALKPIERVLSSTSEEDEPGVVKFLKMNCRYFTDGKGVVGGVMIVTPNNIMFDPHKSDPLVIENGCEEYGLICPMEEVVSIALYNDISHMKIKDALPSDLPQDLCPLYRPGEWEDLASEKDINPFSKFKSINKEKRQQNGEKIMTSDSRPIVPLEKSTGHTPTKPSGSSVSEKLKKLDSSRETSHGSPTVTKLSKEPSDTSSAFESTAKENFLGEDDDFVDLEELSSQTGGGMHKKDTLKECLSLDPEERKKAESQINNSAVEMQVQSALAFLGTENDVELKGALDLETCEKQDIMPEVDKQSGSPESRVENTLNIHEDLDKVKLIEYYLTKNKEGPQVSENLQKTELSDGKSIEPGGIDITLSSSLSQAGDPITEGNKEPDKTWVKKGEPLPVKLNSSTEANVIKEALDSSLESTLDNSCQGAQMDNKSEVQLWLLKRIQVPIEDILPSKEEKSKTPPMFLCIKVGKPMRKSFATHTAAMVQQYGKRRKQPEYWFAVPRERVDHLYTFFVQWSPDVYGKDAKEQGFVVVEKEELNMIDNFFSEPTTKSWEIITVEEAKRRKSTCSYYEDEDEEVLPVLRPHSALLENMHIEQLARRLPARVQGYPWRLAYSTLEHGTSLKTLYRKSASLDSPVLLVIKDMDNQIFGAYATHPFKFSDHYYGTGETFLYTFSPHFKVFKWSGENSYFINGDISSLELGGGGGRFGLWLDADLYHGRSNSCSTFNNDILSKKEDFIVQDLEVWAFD
Chain of UniProt Q6VY07 (Q6VY07 whole entry, looked up): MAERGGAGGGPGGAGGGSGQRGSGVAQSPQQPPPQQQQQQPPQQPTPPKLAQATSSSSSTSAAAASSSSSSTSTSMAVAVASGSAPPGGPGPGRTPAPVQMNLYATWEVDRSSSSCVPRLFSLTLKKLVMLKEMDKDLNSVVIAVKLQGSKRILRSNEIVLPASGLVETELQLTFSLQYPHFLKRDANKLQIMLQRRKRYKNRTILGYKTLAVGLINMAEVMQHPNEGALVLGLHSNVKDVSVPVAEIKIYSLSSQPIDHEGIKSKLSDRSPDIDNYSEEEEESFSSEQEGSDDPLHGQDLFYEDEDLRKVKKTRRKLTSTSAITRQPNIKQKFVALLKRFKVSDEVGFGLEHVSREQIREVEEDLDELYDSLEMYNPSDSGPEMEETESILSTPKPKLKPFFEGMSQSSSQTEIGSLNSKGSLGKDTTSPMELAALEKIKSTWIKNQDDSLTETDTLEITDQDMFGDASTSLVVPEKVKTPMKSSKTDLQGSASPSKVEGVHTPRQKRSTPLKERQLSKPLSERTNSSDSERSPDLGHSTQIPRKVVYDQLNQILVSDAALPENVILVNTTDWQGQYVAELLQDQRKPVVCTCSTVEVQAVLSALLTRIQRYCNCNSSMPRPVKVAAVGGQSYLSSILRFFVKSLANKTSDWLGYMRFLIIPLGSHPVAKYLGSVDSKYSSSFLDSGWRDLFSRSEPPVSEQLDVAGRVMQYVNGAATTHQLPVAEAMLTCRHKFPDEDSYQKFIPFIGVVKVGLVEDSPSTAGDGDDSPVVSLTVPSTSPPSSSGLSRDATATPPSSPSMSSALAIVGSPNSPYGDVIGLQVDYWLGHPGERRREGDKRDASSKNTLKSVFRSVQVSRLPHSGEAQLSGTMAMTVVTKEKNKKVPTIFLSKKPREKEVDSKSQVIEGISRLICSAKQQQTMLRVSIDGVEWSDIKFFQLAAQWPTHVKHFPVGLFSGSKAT
Chain of UniProt Q8WUY8 (Q8WUY8 whole entry, looked up): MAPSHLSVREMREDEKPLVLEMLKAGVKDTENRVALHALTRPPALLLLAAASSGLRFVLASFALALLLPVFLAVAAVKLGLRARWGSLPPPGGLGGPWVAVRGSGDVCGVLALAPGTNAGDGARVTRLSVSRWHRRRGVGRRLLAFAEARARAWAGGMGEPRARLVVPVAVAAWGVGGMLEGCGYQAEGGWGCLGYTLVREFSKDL
Chain of UniProt Q9Y2X3 (Q9Y2X3 whole entry, looked up): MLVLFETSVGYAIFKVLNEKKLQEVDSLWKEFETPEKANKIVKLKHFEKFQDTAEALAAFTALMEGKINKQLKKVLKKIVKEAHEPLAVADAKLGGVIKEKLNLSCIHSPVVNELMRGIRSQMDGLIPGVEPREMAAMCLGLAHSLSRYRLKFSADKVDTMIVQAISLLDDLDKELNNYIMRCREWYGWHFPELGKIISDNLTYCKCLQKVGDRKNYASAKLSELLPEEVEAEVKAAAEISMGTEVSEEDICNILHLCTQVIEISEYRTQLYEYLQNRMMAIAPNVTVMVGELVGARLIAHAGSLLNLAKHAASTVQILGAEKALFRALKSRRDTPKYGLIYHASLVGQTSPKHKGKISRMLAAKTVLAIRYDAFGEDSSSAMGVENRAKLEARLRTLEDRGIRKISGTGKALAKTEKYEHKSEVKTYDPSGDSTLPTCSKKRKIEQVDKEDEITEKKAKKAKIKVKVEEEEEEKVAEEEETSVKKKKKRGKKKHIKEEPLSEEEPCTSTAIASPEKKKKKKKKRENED
Chain of UniProt Q9UH92 (Q9UH92 whole entry, looked up): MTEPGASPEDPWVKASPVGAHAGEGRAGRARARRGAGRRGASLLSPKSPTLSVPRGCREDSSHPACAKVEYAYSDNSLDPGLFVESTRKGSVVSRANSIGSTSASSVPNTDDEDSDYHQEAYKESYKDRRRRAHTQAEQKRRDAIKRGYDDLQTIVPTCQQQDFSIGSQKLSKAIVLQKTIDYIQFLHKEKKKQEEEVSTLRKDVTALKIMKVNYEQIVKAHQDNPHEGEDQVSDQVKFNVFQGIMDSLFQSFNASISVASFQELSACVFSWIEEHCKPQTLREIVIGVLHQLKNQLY
Chain of UniProt P03886 (P03886 whole entry, looked up): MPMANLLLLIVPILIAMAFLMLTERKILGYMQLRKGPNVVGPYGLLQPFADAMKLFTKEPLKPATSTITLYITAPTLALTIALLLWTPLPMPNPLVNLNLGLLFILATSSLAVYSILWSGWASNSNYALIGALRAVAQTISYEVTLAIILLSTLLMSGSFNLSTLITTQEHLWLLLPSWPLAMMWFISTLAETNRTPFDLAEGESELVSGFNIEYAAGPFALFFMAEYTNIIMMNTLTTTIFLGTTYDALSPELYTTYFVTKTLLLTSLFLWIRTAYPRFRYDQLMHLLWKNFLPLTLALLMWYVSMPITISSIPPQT

Compound in the first test: CCCc1cc(C)[nH]c(=O)c1CNC(=O)c1cc(-c2ccnc(N3CCN(C)CC3)c2)cc2c1cnn2C(C)C
Nature of the test: log2 fold change, soluble protein after heating vs DMSO (PISA); higher = thermal stabilisation; K562 cells, 10 uM, 30 min; active = over 0.2 and 3.5 SD of the protein, either way, in both replicates (recomputed). The gist of the method: (§1)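 K562 cells at 2×10^6 cells/mL were given 10 μM compound for 30 min. Aliquots then went through 3 min of heating across 48°C-58°C, were pooled, and were extracted in PBS with 0.5% NP-40 at 4°C, and the supernatant after 21,000xg for 90 min was quantified by TMTpro 16plex LC-MS/MS with channel sums equalised. Thermal stability relative to control samples, from duplicates, is given as log2 fold change.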
Consider NFYB (UniProt P25208), for which the log2 fold change is 0.044.

For NME7 (UniProt Q9Y5B8), the log2 fold change is -0.06.

In the case of MPHOSPH8 isoform 2 (UniProt Q99549), the log2 fold change was -0.002.

Turning to NPM3 (UniProt O75607), the log2 fold change is -0.015.

With OAF (UniProt Q86UD1), the log2 fold change was -0.346.

NME2P1 (UniProt O60361): the log2 fold change was -0.102.

MON1A (UniProt Q86VX9): the log2 fold change is 0.009.

Regarding NCOA7 (UniProt Q8NI08), the log2 fold change was 0.024.

Take NCK1 (UniProt P16333): the log2 fold change was 0.08.

As for NAT14 (UniProt Q8WUY8), the log2 fold change was -0.103.

Regarding NUMBL (UniProt Q9Y6R0), the log2 fold change was 0.249.

Consider NDFIP1 (UniProt Q9BT67), for which the log2 fold change was -0.15.

Take NA isoform 3 (UniProt Q4G0T1): the log2 fold change was -0.012.

Regarding PACS1 (UniProt Q6VY07), the log2 fold change is 0.092.

Turning to NPC1 (UniProt O15118), the log2 fold change is -0.028.

In the case of MRPS21 (UniProt P82921), the log2 fold change is -0.018.

As to MRPS16 (UniProt Q9Y3D3), the log2 fold change was 0.032.

Consider NOP58 (UniProt Q9Y2X3), for which the log2 fold change is 0.081.

MYLK (UniProt Q15746): the log2 fold change was -0.154.

As to MLX (UniProt Q9UH92), the log2 fold change is 0.071.

With OPHN1 (UniProt O60890), the log2 fold change is -0.018.

Take MTHFD1, A0A384N5Y3: the log2 fold change is -0.035.

As to NAA11 (UniProt Q9BSU3), the log2 fold change is 0.047.

Take NECTIN2 isoform 2 (UniProt Q92692): the log2 fold change was -0.028.

Consider MRPL46 (UniProt Q9H2W6), for which the log2 fold change was 0.009.

Take MRPS33 (UniProt Q9Y291): the log2 fold change was -0.042.

MT-ND1 (UniProt P03886): the log2 fold change is 0.019.

For NCBP2AS2 (UniProt Q69YL0), the log2 fold change was -0.096.

In the case of MRPS26 (UniProt Q9BYN8), the log2 fold change is -0.056.

Consider MRFAP1 (UniProt Q9Y605), for which the log2 fold change was 0.009.

As to ORC5 (UniProt O43913), the log2 fold change is 0.058.

Take NEK3 (UniProt P51956): the log2 fold change is -0.063.

Compound in a further test: CCN(CC)Cc1ccc2cc(COC(=O)Nc3ccc(C(=O)NO)cc3)ccc2c1 [givinostat]
The test is described as above. The method, boiled down:
as §1
Regarding NFYB (UniProt P25208), the log2 fold change is -0.012.

NME7 (UniProt Q9Y5B8): the log2 fold change was -0.202.

On to NPM3 (UniProt O75607), for which the log2 fold change is 0.019.

For the target OAF (UniProt Q86UD1), the log2 fold change is -0.071.

Regarding MTFR1L (UniProt Q9H019), the log2 fold change was 0.031.

Take NME2P1 (UniProt O60361): the log2 fold change is 0.09.

Turning to MON1A (UniProt Q86VX9), the log2 fold change was 0.008.

For the target NCOA7 (UniProt Q8NI08), the log2 fold change was 0.045.

Regarding NCK1 (UniProt P16333), the log2 fold change is 0.211.

For the target PAFAH2 (UniProt Q99487), the log2 fold change was 0.059.

NAT14 (UniProt Q8WUY8): the log2 fold change is -0.043.

As for NUMBL (UniProt Q9Y6R0), the log2 fold change was 0.

On to NDFIP1 (UniProt Q9BT67), for which the log2 fold change was -0.046.

Take NA isoform 3 (UniProt Q4G0T1): the log2 fold change is -0.009.

In the case of PACS1 (UniProt Q6VY07), the log2 fold change is 0.004.

Turning to NPC1 (UniProt O15118), the log2 fold change is -0.051.

For the target MRPS21 (UniProt P82921), the log2 fold change is -0.016.

With MRPS16 (UniProt Q9Y3D3), the log2 fold change was 0.031.

As to NOP58 (UniProt Q9Y2X3), the log2 fold change was 0.072.

Regarding MYLK (UniProt Q15746), the log2 fold change is -0.132.

Consider MLX (UniProt Q9UH92), for which the log2 fold change was 0.047.

Take OSBPL3 (UniProt Q9H4L5): the log2 fold change was -0.204.

With NUDT7 (UniProt P0C024), the log2 fold change was 0.017.

For the target OPHN1 (UniProt O60890), the log2 fold change is 0.049.

For NAA11 (UniProt Q9BSU3), the log2 fold change is 0.

On to NECTIN2 isoform 2 (UniProt Q92692), for which the log2 fold change was 0.054.

For MRPL46 (UniProt Q9H2W6), the log2 fold change is -0.003.

Turning to MRPS33 (UniProt Q9Y291), the log2 fold change is 0.043.

Regarding MT-ND1 (UniProt P03886), the log2 fold change is 0.057.

In the case of NCBP2AS2 (UniProt Q69YL0), the log2 fold change was -0.146.

Take NCOA5 (UniProt Q9HCD5): the log2 fold change was 0.08.

Consider MRPS26 (UniProt Q9BYN8), for which the log2 fold change was 0.098.

On to MRFAP1 (UniProt Q9Y605), for which the log2 fold change is 0.017.

With ORC5 (UniProt O43913), the log2 fold change is -0.009.

NEK3 (UniProt P51956): the log2 fold change is -0.013.

Compound in another test: CCN(CCCOc1ccc2c(Nc3cc(CC(=O)Nc4cccc(F)c4)[nH]n3)ncnc2c1)CCOP(=O)(O)O [barasertib]
The test is described as above. The gist of the method:
as §1
Regarding NFYB (UniProt P25208), the log2 fold change is 0.049.

Regarding NME7 (UniProt Q9Y5B8), the log2 fold change is 0.042.

For NPM3 (UniProt O75607), the log2 fold change was -0.083.

As to MTFR1L (UniProt Q9H019), the log2 fold change was -0.026.

In the case of NA, A0A2R8Y3M9, the log2 fold change was -0.138.

With NME2P1 (UniProt O60361), the log2 fold change is 0.12.

Take MON1A (UniProt Q86VX9): the log2 fold change was 0.065.

As to NCOA7 (UniProt Q8NI08), the log2 fold change was 0.009.

For the target NCK1 (UniProt P16333), the log2 fold change was 0.189.

On to PAFAH2 (UniProt Q99487), for which the log2 fold change was -0.044.

As to NAT14 (UniProt Q8WUY8), the log2 fold change is 0.027.

Consider NUMBL (UniProt Q9Y6R0), for which the log2 fold change was 0.069.

Turning to NDFIP1 (UniProt Q9BT67), the log2 fold change was -0.011.

As to NA isoform 3 (UniProt Q4G0T1), the log2 fold change was 0.179.

As to PACS1 (UniProt Q6VY07), the log2 fold change was 0.039.

Take NPC1 (UniProt O15118): the log2 fold change is 0.02.

As for MRPS21 (UniProt P82921), the log2 fold change was -0.156.

MRPS16 (UniProt Q9Y3D3): the log2 fold change is -0.084.

With NOP58 (UniProt Q9Y2X3), the log2 fold change is -0.075.

Turning to MYLK (UniProt Q15746), the log2 fold change is 0.032.

As for MLX (UniProt Q9UH92), the log2 fold change is 0.117.

Take NUDT7 (UniProt P0C024): the log2 fold change is 0.666 (active).

For OPHN1 (UniProt O60890), the log2 fold change was -0.037.

Take MTHFD1, A0A384N5Y3: the log2 fold change is 0.044.

As for NAA11 (UniProt Q9BSU3), the log2 fold change was -0.027.

With MYSM1 (UniProt Q5VVJ2), the log2 fold change was -0.114.

For NECTIN2 isoform 2 (UniProt Q92692), the log2 fold change was 0.005.

For the target MRPL46 (UniProt Q9H2W6), the log2 fold change was -0.008.

As to MRPS33 (UniProt Q9Y291), the log2 fold change is -0.015.

For the target MT-ND1 (UniProt P03886), the log2 fold change is 0.127.

As for NCBP2AS2 (UniProt Q69YL0), the log2 fold change is 0.072.

Consider MRPS26 (UniProt Q9BYN8), for which the log2 fold change is 0.026.

As to MRFAP1 (UniProt Q9Y605), the log2 fold change was 0.036.

Consider ORC5 (UniProt O43913), for which the log2 fold change was 0.025.
